High-throughput results deposited in PubChem by National Center for Advancing Translational Sciences (NCATS).
This excerpt belongs to a sample that is enriched for hits.
KDM5B inh = Primary screen for KDM5B Histone Demethylases FDH-coupled qHTS; Lysine-specific demethylase 5B (Homo sapiens), Q9UGL1; KDM5B demethylase, FDH-coupled NADH fluorescence (FDH is formaldehyde dehydrogenase); Potency, µM (titrated, usually from 57.7 µM), most hits filed as inhibitors; actives 2.6% (n = 220,000); AID 1347165, 2019; active = well fitted inhibition curve with a large enough effect; note: 0% is about no effect; nearly all actives have a fitted effect of over 70% in size
Target sequence (Q9UGL1 whole entry, looked up): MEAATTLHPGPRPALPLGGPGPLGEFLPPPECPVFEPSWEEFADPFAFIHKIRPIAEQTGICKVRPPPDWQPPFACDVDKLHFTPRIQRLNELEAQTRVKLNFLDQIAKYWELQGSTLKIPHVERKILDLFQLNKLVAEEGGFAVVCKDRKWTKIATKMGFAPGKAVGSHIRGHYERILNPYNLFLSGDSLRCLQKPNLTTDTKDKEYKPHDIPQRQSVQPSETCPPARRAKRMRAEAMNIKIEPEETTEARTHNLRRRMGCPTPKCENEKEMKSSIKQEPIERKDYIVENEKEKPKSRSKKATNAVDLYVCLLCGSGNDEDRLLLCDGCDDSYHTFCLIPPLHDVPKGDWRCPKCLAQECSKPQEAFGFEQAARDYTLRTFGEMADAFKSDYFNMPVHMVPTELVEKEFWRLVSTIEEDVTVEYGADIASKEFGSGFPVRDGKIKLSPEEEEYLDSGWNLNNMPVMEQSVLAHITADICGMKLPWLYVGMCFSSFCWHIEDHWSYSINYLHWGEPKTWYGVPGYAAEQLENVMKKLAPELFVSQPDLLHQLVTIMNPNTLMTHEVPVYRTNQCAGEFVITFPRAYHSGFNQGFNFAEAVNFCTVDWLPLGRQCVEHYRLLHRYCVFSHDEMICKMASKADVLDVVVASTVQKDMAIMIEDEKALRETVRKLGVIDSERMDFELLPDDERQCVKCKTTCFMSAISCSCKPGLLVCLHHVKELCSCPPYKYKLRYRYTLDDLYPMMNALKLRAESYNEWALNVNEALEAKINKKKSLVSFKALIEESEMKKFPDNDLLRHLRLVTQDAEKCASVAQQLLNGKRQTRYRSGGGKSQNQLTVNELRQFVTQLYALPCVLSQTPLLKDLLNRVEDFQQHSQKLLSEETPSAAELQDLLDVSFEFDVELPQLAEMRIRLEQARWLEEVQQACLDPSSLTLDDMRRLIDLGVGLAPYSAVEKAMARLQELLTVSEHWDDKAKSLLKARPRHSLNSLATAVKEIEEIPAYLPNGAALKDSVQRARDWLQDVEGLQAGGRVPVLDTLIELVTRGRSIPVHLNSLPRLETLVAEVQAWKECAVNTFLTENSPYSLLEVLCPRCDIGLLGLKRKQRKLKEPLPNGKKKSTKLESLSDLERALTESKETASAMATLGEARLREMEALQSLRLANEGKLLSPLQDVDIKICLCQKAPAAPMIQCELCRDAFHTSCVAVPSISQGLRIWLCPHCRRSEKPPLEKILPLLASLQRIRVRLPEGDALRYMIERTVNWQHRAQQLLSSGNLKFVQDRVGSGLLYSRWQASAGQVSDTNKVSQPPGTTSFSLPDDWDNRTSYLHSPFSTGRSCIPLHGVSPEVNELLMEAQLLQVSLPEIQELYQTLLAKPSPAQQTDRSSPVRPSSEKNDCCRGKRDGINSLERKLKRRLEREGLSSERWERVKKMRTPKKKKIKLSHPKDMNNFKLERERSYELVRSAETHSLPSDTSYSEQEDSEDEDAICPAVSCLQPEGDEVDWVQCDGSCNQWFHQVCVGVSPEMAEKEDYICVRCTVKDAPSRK
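Here, H3K4me3 peptide (12.5 µM in substrate mix) is demethylated by KDM5BΔAP, 200 nM final, after 10 min compound exposure. Formaldehyde product is coupled through FDH (0.25 U/mL in mix) to NADH fluorescence; 30-min ΔRFU feeds dose-response curves.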
Starred values were filed as active, the others as inactive; i = inactive. Potency is the fitted concentration of half-maximal effect.

SMILES | KDM5B inh
COCc1noc(CCNc2cc(C)nc(-c3ccccc3O)n2)n1 | 22µM*
O=C(NCCCCc1ccccc1)c1cc(=O)c2ccccc2o1 | i
CC(=O)N1CCN(C[C@@H]2C=C(C)[C@H](Cc3nnc(-c4cccnc4)o3)C[C@H]2C(C)C)CC1 | i
O=C(CC1CNCCO1)N1CCc2nc(-c3ccc(Cl)cc3)[nH]c2C1 (stereo not drawn) | 25µM*
Cc1cc(C(=O)N2CCCC(c3nc(C4CCOCC4)no3)C2)n(C)n1 (stereo not drawn) | i
O=C1NC2(CCN(S(=O)(=O)c3ccccc3)CC2)N=C1c1cccs1 | i
Cc1ccc(C(=O)N2CCC(c3nc4c(nnn4Cc4ccc5c(c4)OCO5)c(=O)[nH]3)CC2)cc1 | i
COc1ccc(-c2nc(C)nc3c2CN(Cc2ccc(NC(C)=O)cc2)CC3)cc1 | 22µM*
COc1ccc(-c2ccc3ncc(Nc4ccc(F)c(Cl)c4)n3n2)cn1 | i
Cc1ccc(-n2c(SCC(=O)Nc3ccc(Cl)cc3)nc3c(=O)[nH]cnc32)cc1 | i
COc1ccc(CNC23CC4CC(CC(C4)C2)C3)c2ccccc12 | i
CNC(=O)c1cccc(-c2cnc3[nH]cc(CC(=O)NCCOC)c3c2)c1 | i
CCOC(=O)c1ccc(NC(=O)c2sc3nc(-c4ccc(F)cc4)cn3c2C)cc1 | i
COc1ccccc1-c1cc(NC(=O)COc2ccc(C)c(C)c2)n(-c2ccccc2)n1 | i
O=C(Cc1c[nH]c2ccccc12)NCc1ccccc1OC(F)F | i
CC1(COc2cccnc2)COc2ccc(C(=O)NCc3cccs3)cc2N1 (stereo not drawn) | 35µM*
COCCNC(=O)[C@@H]1Cc2cn(Cc3cccnc3)c3cccc(c23)[C@H](CC(C)C)N1 | i
Cc1ccc(C(=O)N2CCN(c3nnc4cccc(C)n34)CC2)cc1F | 28µM*
Cc1nnc(-c2cc(-c3cccnc3)ccn2)n1CCN1CCOCC1 | i
Cc1ccc(C(=O)N2CCN(c3cc(-c4ccccc4)[nH]n3)CC2)cc1F | i
Cc1cccc(C)c1NC(=O)C(C)N1CCN(C(=O)c2cccs2)CC1 (stereo not drawn) | i
OCC1CN(c2ncccn2)CC12CCN(Cc1cc(Cl)ccc1F)CC2 (stereo not drawn) | 25µM*
O=C(NCC(F)F)C1CCCN(c2nc3ncccc3o2)C1 (stereo not drawn) | 28µM*
O=C(NCCc1ccccn1)c1ccc(Cl)cc1 | i
CC(C)CNC(=O)C1CCCC(C(=O)NCC(C)C)C1 (stereo not drawn) | i
SMILES | KDM5B inh
O=C(Cn1ccn2nc(-c3ccccc3)c(CO)c2c1=O)NCCCc1ccccc1 | i
CC(C)(C)CC(=O)N[C@H]1C[C@H]2C(=O)Nc3ccc(-c4ccsc4)cc3C(=O)N2C1 | i
CC(=O)NC1(C)CCN(Cc2cnc(-c3ccccc3OCc3ccccc3)s2)CC1 | 40µM*
Cn1cnnc1CC1CCCN(C(=O)NC2CCCC2)C1 (stereo not drawn) | i
CCCc1noc(-c2cccn3c(CNC(=O)c4ccccc4C)nnc23)n1 | 13µM*
Cc1ccc(C2=NC3(CCN(C(=O)c4ccc(F)c(Cl)c4)CC3)ON2)cc1 | i
Cc1nc2ccccc2nc1CS(=O)(=O)CC(=O)NC1CCCC1 | i
CCC(CC)CN1CC2(CCN(C(=O)c3cn4cccnc4n3)CC2)OC1=O | 32µM*
O=C(Nc1ccc(Cl)cc1Cl)c1cccn2nccc12 | 32µM*
CN1Cc2cccn2CC1CNC(=O)c1cnn(C)c1 (stereo not drawn) | 22µM*
CCc1cc(Nc2ccc(OC)cc2)n2ncnc2n1 | i
COc1ccccc1-c1nc2cnccn2c1NCCC(=O)N1CCc2ccccc21 | 28µM*
O=C(c1cccc(Cl)c1)N1CCC(N2CCCCCC2=O)CC1 | i
Cc1ccc2cc(CCl)c(Cl)nc2c1C | i
Cc1c(CN2CCN(c3ncc(F)cn3)CC2)[nH]c2ccc(F)cc12 | i
O=C(Cn1nnc(-c2ccccc2)n1)N1CCC(c2nc3ccccc3s2)CC1 | i
COC(=O)c1cc(NC(=O)c2cnn3cccnc23)cc(C)c1C | i
CC1CCCN(C(=O)C2CCN(Cc3ccc(C(F)(F)F)cc3)CC2)C1 (stereo not drawn) | i
CC1=C[C@@H](CC#N)[C@H](C(C)C)C[C@H]1CC(=O)N1CCN(c2cnccn2)CC1 | 35µM*
Cc1ccccc1C(=O)N1CCC(n2cc(-c3nc(-c4ccccc4)no3)nn2)C1 (stereo not drawn) | i
Cc1noc(C)c1-c1cc2cc(C(C)C)oc2c(NC2CCN(C)CC2)n1 | i
COc1ccc(-c2onc(C)c2C(=O)N2CCC(Cc3ccc(F)cc3)CC2)cc1 | i
O=C(Nc1ccccc1)N1CCN(c2nc3ncccc3o2)CC1 | i
Cc1ccc2oc(C(=O)NCCc3ccc(S(N)(=O)=O)cc3)cc(=O)c2c1 | i
Cc1noc2c(NCCCn3ccnc3)cc(-c3cccs3)nc12 | i
SMILES | KDM5B inh
Cn1cc(C(=O)C(=O)N2CCCCC2)c2ccccc21 | i
O=C(c1cc(-c2ccc(Cl)cc2Cl)c2cccn2n1)N1CCCC1 | i
COc1ncccc1-c1cnc2[nH]cc(CC(=O)NCc3ccco3)c2c1 | 35µM*
COc1cc2c(cc1OC)C(C[C@H]1CN(C(=O)c3cccn3C)CC[C@H]1CC(=O)O)=NCC2 | 32µM*
Cc1cccc(NC(=S)NN)c1 | i
O=C(Nc1ccc(Cl)cc1N1CCOCC1)C1CC1 | i
CCCNC(=O)c1cc(C)nc2ccccc12 | i
COc1ccc(CNC(=O)c2csc(NC3CC3)n2)cc1 | i
O=C(NCc1ccc(C(=O)N2CCCCC2)cc1)c1ccc(C(F)(F)F)cc1 | i
O=C1NC(=NC2CCCCC2)C2(CCN(CC3CCCCC3)C2)N1c1cc(F)cc(F)c1 (stereo not drawn) | i
O=C(Nc1ccc(C(F)(F)Cl)oc1=O)c1ccccc1 | i
COc1cccc(CNC(=O)c2ccc3oc(=O)n(Cc4ccccc4)c3c2)c1 | i
CCCCNCCCN1CCOCC1 | i
CCN(CC)S(=O)(=O)c1ccc(N/N=C(/C)c2cccs2)c([N+](=O)[O-])c1 | i
COCCn1c(SCC(C#N)CCC#N)nnc1-c1ccc(Cl)cc1 (stereo not drawn) | i
COc1cccc(C(O)c2nc(C(=O)N3CCN(c4ccccn4)CC3)c(C)o2)c1 (stereo not drawn) | 25µM*
CC(C)(C)c1ccc(C(=O)Nc2ccccc2)cc1Br | i
Cc1ccc(C2=NC3(CCN(C(=O)c4ccc5c(c4)OCO5)CC3)ON2)cc1 | i
Nc1ncccc1CNC(=O)[C@H]1CCC[C@H](O)C1 | 25µM*
CC(C)(C)OC(=O)N1CCC(c2c(C(=O)NCCc3ccccc3)cnn2-c2ccc(F)cc2)CC1 | i
Cc1sc(N2CCOCC2)nc1-c1ccc(NS(C)(=O)=O)cc1 | i
COc1ccccc1C(=O)N1CCCC(c2nn[nH]n2)C1 (stereo not drawn) | i
Cc1ccc(-c2cccc(C=O)c2)cc1Cl | i
COc1cc(C(=O)OCCOc2ccccc2F)cc(OC)c1OC | i
